According to PubChem BioAssay (NCATS):
Inconclusive results are not listed. Activity calls are given as the source filed them. Calls come from the whole dose curve; as a rule, active = well fitted curve in the direction sought with a large enough effect; inconclusive = small, poorly fitted or top-dose-only effect, or another doubt; inactive = no such curve, though single readings can be large or run the other way.

Test: Viability counterscreen for agonist of constitutive androstane receptor (CAR) against the NCATS DSHEA and TCM libraries (AID 1794838)
Conditions: HepG2 cell viability counterscreen, CAR agonist assay; series mostly up to 40 µM
From the text: Assay Development and Screening Technology Laboratory (ADST)
National Center for Advancing Translational Sciences (NCATS), Rockville, MD
National Institute of Health (NIH), Bethesda, Maryland
Dietary Supplements and Natural Products have minor oversight of their safety and efficacy. We assembled a collection of Dietary Supplements and Natural Products (DSNP) as well as Traditional Chinese Medicinal (TCM) Plant extracts, which were screened against an in vitro panel of assays, including a liver cytochrome p450 enzyme panel, CAR/PXR signaling pathways, and P-gp transporter assays, to assess their activity. This pipeline facilitated the interrogation of Natural Product-Drug Interaction (NaPDI) through prominent metabolizing pathways. In addition, we compared the activity profiles of the DSNP/TCM substances with those of an approved drug collection. Many of the approved drugs have well-annotated mechanisms of action (MOA) while the MOAs for most of the DSNP and TCM samples remain unknown. Based on the premise that compounds with similar activity profiles tend to share similar targets or MOA, we clustered the library activity profiles to identify overlap with the NCATS Pharmaceutical Collection to predict the MOAs of the DSNP/TCM substances. Overall, we highlight four significant bioactivity profiles (measured by p-values) as examples of this prediction.
To this end, we profiled both collections for potential CAR and/or PXR activity, employing a previously published 1536-well qHTS assay.
PROTOCOL TABLE (as described by Inglese J, Shamu CE and Guy RK. 2007)
SEQUENCE No. (e.g., 1, 2, 3, etc.); […] (e.g., Cells, Incubation, Reagent, etc.); VALUE; DESCRIPTION.
1; Cells; 4 uL; 1536-well white Greiner assay plate.
2; Incubation; 5 hours; 37C, 95% humidity, 5% CO2.
3; Compounds; 23 nL; Kalypsis pin tool (Wako USA) equipped with 1536-well pin head to transfer to the assay plates.
4; Reagent; 1 uL; 0.75 uM PK11195 (final concentration).
5; Incubation; 24 hours; 37C, 5% CO2.
6; Detection Reagent 1; 1 uL; CellTiter-Fluor (Promega).
7; Incubation; 1 hour; 37C, 5% CO2.
8; Detector 1; Fluorescence intensity; ViewLux plate reader (excitation 405 nm, emission 540 nm).
9; Detection Reagent 2; 4 uL; ONE-Glo Luciferase reagent (Promega).
10; Incubation; 30 min; room temperature.
11; Detector 2; Luminescence intensity; ViewLux.
NOTES (numbers refer to Sequence numbers above)
1. 4 uL of HepG2-CYP2B6-hCAR cells at 6.25 x 10^5 cells/mL (2,500 cells/well) were dispensed using a Multidrop Combi dispenser in tissue culture-treated 1536-well white assay plates (Greiner Bio-One) in the same culture media, without geneticin and blasticidin included.
2. Plates were incubated for 5 hours at 37C, 95% humidity, and 5% CO2 to allow for cell attachment.
3. Compounds (final concentrations of most substances ranged from 15.6 nM to 31.9 uM), positive control (for agonist mode: 6-(4-Chlorophenyl)imidazo[2,1-b][1,3]thiazole-5-carbaldehyde O-(3,4-dichlorobenzyl)oxime (CITCO) with a final concentration range 2.8 nM to 92 uM were transferred (23 nL) via pintool (Wako Automation).
4. After compound transfer, plates were dispensed with 1 uL of the known hCAR antagonist PK11195 (final concentration of 0.75 uM) in the agonist mode using a BioRAPTR FRDTM.
6. 1 uL of CellTiter-Fluor (Promega, Madison, Wisconsin) was added using a BioRAPTR FRDTM.
8. Fluorescence intensity (Ex/Em = 405 nm/540 nm) is obtained using the ViewLux plate reader to determine cell viability.
9. 4 uL of ONE-Glo Luciferase reagent (Promega) was added to each well using the BioRAPTR FRDTM,
10. Luminescence intensity is read using the ViewLux detector.
Inglese J, Shamu CE and Guy RK, Reporting data from high throughput screening of small molecule libraries, Nature Chemical Biology, 2007, 3(8): 438-441. doi.org/10.1038/nchembio0807-438.

Q: With COC1=C[C@@]23CCN(C)[C@H](Cc4ccc(OC)c(O)c42)C3=CC1=O as the compound, how does the outcome read?
A: inactive

Q: Which outcome does the source give for COc1cc2c(cc1O)CC1c3c(cc(O)c(OC)c3-2)CCN1C (stereo not drawn) here?
A: inactive

Q: With C=C[C@H]1CN2CC[C@@]3(C(=O)Nc4ccccc43)[C@@H]2C[C@@H]1/C(=C\OC)C(=O)OC as the compound, how does the outcome read?
A: inactive

Q: Which outcome does the source give for CCCCCCCCCCCCCCCCCCCC(=O)O here?
A: inactive

Q: For C=C[C@H]1CN2CCc3c([nH]c4ccccc34)[C@H]2C[C@@H]1/C(=C\OC)C(=O)OC, which outcome is on record?
A: inactive

Q: With COC(=O)C1=CO[C@@H](C)[C@@H]2CN3CC[C@@]4(C(=O)Nc5ccccc54)[C@@H]3CC12 (stereo partly drawn) as the compound, how does the outcome read?
A: inactive

Q: For C=CCc1ccc2c(c1)OCO2, which outcome is on record?
A: inactive

Q: For N#CC(O[C@@H]1O[C@H](CO[C@@H]2O[C@H](CO)[C@@H](O)[C@H](O)[C@H]2O)[C@@H](O)[C@H](O)[C@H]1O)c1ccccc1 (stereo partly drawn), which outcome is on record?
A: inactive

Q: Which outcome does the source give for COc1cc2c(cc1O)CC1NCCc3cc(OC)c(OC)c-2c31 (stereo not drawn) here?
A: inactive

Q: With COc1cc2c(cc1O)C[C@H]1c3c(cc(OC)c(O)c3-2)CCN1C as the compound, how does the outcome read?
A: inactive

Q: Which outcome does the source give for COc1ccc2c(c1O)-c1c(OC)c(OC)cc3c1[C@H](C2)N(C)CC3 here?
A: inactive

Q: For CC[C@@H]1CN2CC[C@]3(C(=O)Nc4ccccc43)[C@@H]2C[C@@H]1/C(=C\OC)C(=O)OC, which outcome is on record?
A: inactive

Q: Which outcome does the source give for C=C(C)[C@@H]1CCC(C)=C[C@H]1c1c(O)cc(CCCCC)cc1O here?
A: inactive
